Shown is part of a subset that was picked to be rich in hits.
miR-122 inh: activators of miR-122 sensor in Huh7 cells | Huh7 psiCHECK-miR122 Renilla luciferase sensor, 48 h | activation, % at 12.5 µM | actives 0.14% (n = 340,000);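 active means mean activation of 30% or more, with every replicate also reaching 30%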;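 further: 0% = median of neutral control wells and 100% = median of positive control wells; higher luciferase signal means stronger suppression of miR-122 activity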
The depositor's hits bear a star.

SMILES | miR-122 inh
C[C@H](O)C#Cc1ccc2c(c1)O[C@@H](CN(C)C(=O)c1ccncc1)[C@H](C)CN([C@@H](C)CO)S2(=O)=O | -3
CC(C)NC(=O)N(C)C[C@@H]1Oc2ncc(C3=CCCCC3)cc2C(=O)N([C@@H](C)CO)C[C@H]1C | -3
C[C@H]1CN([C@@H](C)CO)C(=O)c2cc(-c3ccc(C(=O)N(C)C)cc3)cnc2O[C@H]1CN(C)Cc1ccc(C(=O)O)cc1 | 3
C[C@H](CO)N1C[C@H](C)[C@H](CN(C)S(=O)(=O)c2ccccc2F)Oc2cc(C#Cc3ccccc3)ccc2S1(=O)=O | -11
CCNC(=O)CCC(=O)Nc1cc(Cl)ccc1C | 36*
C[C@H](CO)N1C[C@H](C)[C@@H](CN(C)Cc2ccncc2)Oc2ncc(C#Cc3cccnc3)cc2C1=O | 4
COCC(=O)N(C)C[C@@H]1Oc2cc(C#CC3CC3)ccc2S(=O)(=O)N([C@@H](C)CO)C[C@@H]1C | 2
C[C@@H]1CN([C@H](C)CO)C(=O)c2cc(-c3ccc(C(=O)N(C)C)cc3)cnc2O[C@@H]1CN(C)Cc1ccc(C(=O)O)cc1 | 6
N=c1c2c(-c3ccccc3)c(-c3ccccc3)n(Cc3ccccc3)c2ncn1CCO | 40*
Cc1ccc(S(=O)(=O)N(C)C[C@@H]2Oc3cc(C#CC4CCCC4)ccc3S(=O)(=O)N([C@@H](C)CO)C[C@@H]2C)cc1 | -29
CC(=O)N(C)C[C@H]1Oc2cc(C#C[C@H](C)O)ccc2S(=O)(=O)N([C@@H](C)CO)C[C@H]1C | 5
COC(=O)c1nn(-c2ccccc2)c(Sc2ccc(Cl)cc2)c1/C=N/O | 36*
C[C@H]1CN([C@@H](C)CO)C(=O)c2cc(C#Cc3ccccn3)cnc2O[C@H]1CN(C)Cc1cccnc1 | -1
C[C@@H]1CN([C@@H](C)CO)C(=O)c2cccc(NC(=O)C3CCCCC3)c2O[C@@H]1CN(C)Cc1ccc(C(=O)Nc2ccccc2N)cc1 | -166
C/C=C/c1cnc2c(c1)C(=O)N([C@H](C)CO)C[C@H](C)[C@@H](CN(C)C(=O)c1cccnc1)O2 | 1
C[C@@H]1CN([C@H](C)CO)C(=O)c2cc(N(C)C)ccc2O[C@@H]1CN(C)Cc1ccc(C(=O)Nc2ccccc2N)cc1 | -220
C[C@H](CO)N1C[C@H](C)[C@@H](CN(C)S(=O)(=O)c2ccccc2F)Oc2cc(C#Cc3ccccc3)ccc2S1(=O)=O | -34
C[C@H](CO)N1C[C@H](C)[C@H](CN(C)C(=O)CC2CC2)Oc2cc(C#CCC3CCCC3)ccc2S1(=O)=O | -6
COc1ccc(S(=O)(=O)N2CC[C@@H]3[C@@H](CO)N(C)c4ccc(-c5ccc(F)cc5)cc4[C@@H]32)cc1 | -196
C[C@H](CO)N1C[C@H](C)[C@H](CN(C)C(=O)C2CCOCC2)Oc2ncc(-c3ccncc3)cc2C1=O | 3
CCCNC(=O)NC[C@H]1[C@@H](c2ccc(C3=CCCC3)cc2)[C@@H](CO)N1C(C)=O | -93
CCC(=O)Nc1ccc2c(c1)C(=O)N(C)C[C@H](OC)[C@H](C)CN(C(C)=O)[C@H](C)CO2 | 2
COc1ccc(OC)c(Nc2cc(C)nc3ccc(C)cc23)c1 | 32*
C[C@H](CO)N1C[C@H](C)[C@@H](CN(C)CC2CCOCC2)Oc2cc(Br)ccc2S1(=O)=O | 1
COCC#Cc1ccc2c(c1)O[C@@H](CN(C)Cc1cncnc1)[C@H](C)CN([C@H](C)CO)S2(=O)=O | -6
SMILES | miR-122 inh
CC(C)CC#Cc1cnc2c(c1)C(=O)N([C@H](C)CO)C[C@@H](C)[C@H](CN(C)C(=O)NC1CCCC1)O2 | -3
COc1ccc(C#Cc2cnc3c(c2)C(=O)N([C@H](C)CO)C[C@H](C)[C@H](CN(C)C(=O)NC2CCCCC2)O3)cc1OC | 11
C[C@@H]1CN([C@@H](C)CO)C(=O)c2cccc(NC(=O)Nc3ccccc3)c2O[C@H]1CN(C)Cc1ccc(C(F)(F)F)cc1 | -115
O=C(NC[C@@H]1[C@H](c2ccccc2)[C@@H](CO)N1C(=O)C1CC1)NC1CCCC1 | -108
C[C@H](CO)N1C[C@H](C)[C@H](CN(C)S(C)(=O)=O)Oc2ncc(Br)cc2C1=O | -1
CCCC(O)C#Cc1cnc2c(c1)C(=O)N([C@H](C)CO)C[C@H](C)[C@H](CN(C)C(=O)Nc1ccc(F)cc1)O2 (some centres not stated) | 3
CN1C(=O)c2cc(NC(=O)Cc3ccccc3)ccc2OC[C@@H]2O[C@@H](CC(=O)NCc3ccc(Cl)cc3)CC[C@@H]21 | -233
COc1cccc(C2NC(=S)NC(C)=C2C(=O)c2ccccc2)c1OC (configuration not stated) | -147
CCCN(C)C[C@H]1Oc2cc(C#CC3CC3)ccc2S(=O)(=O)N([C@H](C)CO)C[C@H]1C | -34
C[C@@H]1CCCCO[C@@H](CN(C)Cc2ccc3c(c2)OCO3)[C@H](C)CN([C@H](C)CO)C(=O)c2cc(NC(=O)Nc3ccc(C(F)(F)F)cc3)ccc2O1 | 34*
C[C@H]1CN([C@@H](C)CO)C(=O)c2cc(-c3ccc(F)cc3)cnc2O[C@H]1CN(C)C(=O)c1ccccn1 | -6
C[C@H]1CCCCO[C@@H](CN(C)CC2CCCCC2)[C@@H](C)CN([C@@H](C)CO)C(=O)c2cc(NC(=O)Nc3cccc4ccccc34)ccc2O1 | 33*
COCC#Cc1cnc2c(c1)C(=O)N([C@H](C)CO)C[C@H](C)[C@H](CN(C)Cc1ccccc1)O2 | -1
C[C@H](O)C#Cc1ccc2c(c1)O[C@H](CN(C)C(=O)c1ccncc1)[C@H](C)CN([C@H](C)CO)S2(=O)=O | 14
Cc1nn(Cc2ccccc2Cl)c2sc(C(=O)OC3CCCC3=O)cc12 (configuration not stated) | 36*
COc1cccc2c1C(=O)c1c(O)c3c(c(O)c1C2=O)C[C@@](O)(C(=O)CO)C[C@@H]3O[C@H]1C[C@H](N)[C@H](O)[C@H](C)O1 | 69*
C/C=C/c1ccc2c(c1)O[C@H](CN(C)C(=O)Cc1cccnc1)[C@H](C)CN([C@H](C)CO)S2(=O)=O | 43*
C/C=C/c1ccc2c(c1)O[C@H](CN(C)C(=O)c1ccc3c(c1)OCO3)[C@@H](C)CN([C@@H](C)CO)S2(=O)=O | -14
COc1ccc(C#Cc2cnc3c(c2)C(=O)N([C@H](C)CO)C[C@H](C)[C@@H](CN(C)CC2CCCC2)O3)cc1 | 1
CCC(=O)N(C)C[C@H]1Oc2ncc(C#C[C@H](C)O)cc2C(=O)N([C@@H](C)CO)C[C@H]1C | 1
C[C@@H]1CN([C@@H](C)CO)S(=O)(=O)c2ccc(-c3ccc(C(=O)N(C)C)cc3)cc2O[C@@H]1CN(C)C(=O)C1CCC1 | 40*
COc1ccc(NS(=O)(=O)c2cccc(NC(=O)COc3ccccc3[N+](=O)[O-])c2)cc1 | -146
CC(C)C(=O)Nc1ccc2c(c1)C(=O)N(C)[C@H]1CC[C@H](CC(=O)NCc3cccc(F)c3)O[C@H]1CO2 | -440
COc1ccc(NC(=O)N(C)C[C@@H]2Oc3ncc(C4=CCCC4)cc3C(=O)N([C@@H](C)CO)C[C@@H]2C)cc1 | 2
CC(C)CC#Cc1cnc2c(c1)C(=O)N([C@H](C)CO)C[C@@H](C)[C@H](CN(C)Cc1ccc(F)cc1)O2 | -5
C[C@@H]1CN([C@@H](C)CO)S(=O)(=O)c2ccc(Br)cc2O[C@H]1CN(C)C(=O)c1ccc2c(c1)OCO2 | -6
C[C@@H]1CN([C@H](C)CO)C(=O)c2cc(Br)cnc2O[C@H]1CN(C)Cc1cccc(F)c1 | 5
C[C@H](CO)N1C[C@H](C)[C@@H](CN(C)C(=O)NC2CCCCC2)Oc2ncc(-c3ccccc3F)cc2C1=O | -20
COc1ccc(NC(=O)COC(=O)CCCc2c[nH]c3ccccc23)cc1 | 36*

Screens as filed in PubChem.
